From the supplement of paper PMC13380429

Legend:
[1] = system: Vero E6 infected with SARS-CoV-2; assay: morphology score (similarity to uninfected cells); higher = more like uninfected cells; details: 24 h
[2] = system: Vero E6 infected with SARS-CoV-2; assay: SARS-CoV-2 infection rate relative to infected DMSO; higher = more infection, active = 60 or less; details: 24 h

SMILES: Cc1ccc2c(c1)=C(c1ccccc1)C(C1=NN(C(=O)CCC(=O)O)C(c3ccc(Br)cc3)C1)C(=O)N=2 (stereo not given) (10 µM)
- morphology score [1]: -0.085
- SARS-CoV-2 infection rate [2]: 104% (inactive)

SMILES: CCn1c(-c2nonc2N)nc2cnc(Oc3cccc(NC(=O)c4ccc(OCCN5CCOCC5)cc4)c3)cc21 (10 µM)
- morphology score [1]: 0.306
- SARS-CoV-2 infection rate [2]: 97% (inactive)

SMILES: CCOC(=O)c1cncn1[C@H](C)c1ccccc1 [etomidate] (10 µM)
- morphology score [1]: -0.0479
- SARS-CoV-2 infection rate [2]: 110% (inactive)

SMILES: CCCCCCCCCCCCCCCCCCOP(=O)([O-])OC1CC[N+](C)(C)CC1 [perifosine] (10 µM)
- morphology score [1]: 0.116
- SARS-CoV-2 infection rate [2]: 104% (inactive)

SMILES: CC(C)C[C@H](NC(=O)CNC(=O)[C@H](Cc1ccc(O)cc1)NC(=O)[C@H](CO)NC(=O)[C@H](Cc1c[nH]c2ccccc12)NC(=O)[C@H](Cc1cnc[nH]1)NC(=O)[C@@H]1CCC(=O)N1)C(=O)N[C@@H](CCCNC(=N)N)C(=O)N1CCC[C@H]1C(=O)NCC(N)=O [gonadorelin] (10 µM)
- morphology score [1]: -0.182
- SARS-CoV-2 infection rate [2]: 104% (inactive)

SMILES: C[C@]12CC[C@H](O)C[C@H]1CC[C@@H]1[C@@H]2C[C@@H](O)[C@]2(C)[C@@H](C3=CC(=O)OC3)CC[C@]12O [digoxigenin] (0.833333 µM)
- morphology score [1]: -0.000579
- SARS-CoV-2 infection rate [2]: 99.5% (inactive)

SMILES: O=C(O)[C@@H](S)[C@@H](S)C(=O)O [dimercaptosuccinic-acid] (10 µM)
- morphology score [1]: 0.102
- SARS-CoV-2 infection rate [2]: 100% (inactive)

SMILES: Cc1ccccc1-n1c(Cn2ncc3c(N)ncnc32)nc2cccc(C)c2c1=O (10 µM)
- morphology score [1]: 0.373
- SARS-CoV-2 infection rate [2]: 45% (active)

SMILES: C[C@@]1(F)[C@H](O)[C@@H](CO)O[C@H]1n1ccc(N)nc1=O (10 µM)
- morphology score [1]: 0.0439
- SARS-CoV-2 infection rate [2]: 104% (inactive)

SMILES: CCN(CC)CCNc1ccc(CO)c2sc3ccccc3c(=O)c12 [hycanthone] (0.833333 µM)
- morphology score [1]: 0.244
- SARS-CoV-2 infection rate [2]: 82% (inactive)

SMILES: COC(=O)[C@H](NC(=O)c1cc(-c2ccccc2)nc2ccccc12)c1ccccc1 (10 µM)
- morphology score [1]: 0.0787
- SARS-CoV-2 infection rate [2]: 100% (inactive)

SMILES: CC(C)(C)c1[nH]cnc1/C=c1\[nH]c(=O)/c(=C/c2ccccc2)[nH]c1=O [plinabulin] (0.833333 µM)
- morphology score [1]: -0.0585
- SARS-CoV-2 infection rate [2]: 112% (inactive)

SMILES: FC(F)(F)c1cc(NC(=S)Nc2ccc(Br)cc2-c2nnn[nH]2)cc(C(F)(F)F)c1 (10 µM)
- morphology score [1]: 0.0928
- SARS-CoV-2 infection rate [2]: 98% (inactive)

SMILES: C[C@@H](N[C@H]1CCCC[C@@H]1NC(=O)c1ccc(Cl)cc1)c1cccc2ccccc12 [Calhex-231] (10 µM)
- morphology score [1]: 0.134
- SARS-CoV-2 infection rate [2]: 91.5% (inactive)

SMILES: CN(c1ncccc1CNc1nc(Nc2ccc3c(c2)CC(=O)N3)ncc1C(F)(F)F)S(C)(=O)=O (0.833333 µM)
- morphology score [1]: -0.119
- SARS-CoV-2 infection rate [2]: 106% (inactive)

SMILES: Cc1c(C)c2c(c(C)c1O)CCC(C)(COc1ccc(CC3SC(=O)NC3=O)cc1)O2 (stereo not given) [troglitazone] (10 µM)
- morphology score [1]: 0.342
- SARS-CoV-2 infection rate [2]: 89% (inactive)

SMILES: O=C(Nc1cnc(Cl)nc1)c1ccc(F)c(F)c1 (10 µM)
- morphology score [1]: 0.0439
- SARS-CoV-2 infection rate [2]: 101% (inactive)

SMILES: O=C1NCCc2[nH]c(-c3ccncc3)cc21 (0.833333 µM)
- morphology score [1]: 0.0617
- SARS-CoV-2 infection rate [2]: 106% (inactive)

SMILES: O=C(Nc1cc(C(F)(F)F)cc(C(F)(F)F)c1)c1cnc(Cl)nc1C(F)(F)F (10 µM)
- morphology score [1]: -0.17
- SARS-CoV-2 infection rate [2]: 111% (inactive)

SMILES: Cn1cc(-c2ccc(S(=O)(=O)n3ccc(/C=C/C(=O)Nc4ccccc4N)c3)cc2)cn1 (10 µM)
- morphology score [1]: -0.0742
- SARS-CoV-2 infection rate [2]: 105% (inactive)

SMILES: C[N+]1(C)[C@@H]2CC[C@H]1C[C@@H](OC(=O)C(O)c1ccccc1)C2 (stereo not given in full) [homatropine-methylbromide] (10 µM)
- morphology score [1]: -0.0363
- SARS-CoV-2 infection rate [2]: 104% (inactive)

SMILES: Cc1cc2cc3c(C)cc(=O)oc3c(C)c2o1 [trioxsalen] (10 µM)
- morphology score [1]: 0.133
- SARS-CoV-2 infection rate [2]: 94% (inactive)

SMILES: CC(C)NC(=N)NC(=N)Nc1ccc(Cl)cc1 [proguanil] (10 µM)
- morphology score [1]: -0.0553
- SARS-CoV-2 infection rate [2]: 112% (inactive)

SMILES: CN(C(=O)Cc1ccc(Cl)c(Cl)c1)[C@H](CN1CCCC1)c1ccccc1 (10 µM)
- morphology score [1]: 0.793
- SARS-CoV-2 infection rate [2]: 21.5% (active)

SMILES: CCN(CC)Cc1ccc2cc(COC(=O)Nc3ccc(C(=O)NO)cc3)ccc2c1 [givinostat] (10 µM)
- morphology score [1]: -0.215
- SARS-CoV-2 infection rate [2]: 112% (inactive)

SMILES: O=C(N[C@H](Cc1ccccc1)C(=O)O)c1sc2cc(F)ccc2c1Cl (10 µM)
- morphology score [1]: 0.16
- SARS-CoV-2 infection rate [2]: 79.5% (inactive)

SMILES: C=C[C@]1(C)C[C@@H](OC(=O)CS[C@@H]2C[C@H]3CC[C@@H](C2)N3C)[C@]2(C)[C@H](C)CC[C@]3(CCC(=O)[C@H]32)[C@@H](C)[C@@H]1O [retapamulin] (10 µM)
- morphology score [1]: 0.0286
- SARS-CoV-2 infection rate [2]: 109% (inactive)

SMILES: COc1cccc2c1C(=O)c1c(O)c3c(c(O)c1C2=O)C[C@@](O)(C(=O)CO)C[C@@H]3O[C@H]1C[C@H](N2CCO[C@H](OC)C2)[C@H](O)[C@H](C)O1 [nemorubicin] (0.833333 µM)
- morphology score [1]: 0.0228
- SARS-CoV-2 infection rate [2]: 108% (inactive)

SMILES: CCCCCS(=O)(=O)CCCCCCCCCCn1c(-c2ccc(O)cc2)c(C)c2cc(O)ccc21 (0.833333 µM)
- morphology score [1]: 0.00616
- SARS-CoV-2 infection rate [2]: 102% (inactive)

SMILES: CN(C)Cc1ccc(-c2nc3cccc4c3n2CCNC4=O)cc1 (10 µM)
- morphology score [1]: 0.092
- SARS-CoV-2 infection rate [2]: 97.5% (inactive)
